# From the supplement of paper PMC10849652
# Targets with a hit are over-represented here; the source holds about 7,900 in all. About 0.6% of all pairs of compound and target were hits. A number with no mark means an inactive call.
# What was measured:
# Assay in all cases: log2 fold change, soluble protein after heating vs DMSO (PISA); higher = thermal stabilisation; K562 cells, 10 uM, 30 min; active = over 0.2 and 3.5 SD of the protein, either way, in both replicates (recomputed)
# [1] = compound: CS(=O)(=O)c1ccc(-c2cnc(N)c(C(=O)Nc3ccccc3)n2)cc1
# Summary of the method: (§1)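 Quantification of soluble protein used TMTpro 16plex LC-MS/MS, with channel sums equalised. Samples were the supernatant after 21,000xg for 90 min of pooled aliquots from K562 cells (2×10^6 cells/mL) treated with 10 μM compound for 30 min, heated for 3 min over 48°C-58°C, and extracted in PBS with 0.5% NP-40 at 4°C. Values, from duplicates, describe thermal stability against control samples on a log2 fold-change scale.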
# [2] = compound: C[C@@H]1COCCN1C2=NC(=NC(=C2)C3(CC3)S(=O)(=O)C)C4=C5C=CNC5=CC=C4
# Summary of the method: as §1
# [3] = compound: C[C@H](C1=CC=C(C=C1)C(=O)NC2=C3C=CNC3=NC=C2)N
# Summary of the method: as §1
# [4] = compound: C[C@H](Nc1ncnc2nc[nH]c12)c1cc2cccc(Cl)c2c(=O)n1-c1ccccc1 [duvelisib]
# Summary of the method: as §1
# [5] = compound: Cc1cc(Nc2cc(N3CCN(C)CC3)nc(Sc3ccc(NC(=O)C4CC4)cc3)n2)n[nH]1 [tozasertib]
# Summary of the method: as §1
# [6] = compound: Cc1cc(SCc2sc(-c3ccc(C(F)(F)F)cc3)nc2C)ccc1OCC(=O)O
# Summary of the method: as §1
# [7] = compound: Cc1ccc(C(=O)N(CCCN)[C@@H](c2nc3cc(Cl)ccc3c(=O)n2Cc2ccccc2)C(C)C)cc1 [ispinesib]
# Summary of the method: as §1
# [8] = compound: C[C@@H](Oc1cc(-c2cnn(C3CCNCC3)c2)cnc1N)c1c(Cl)ccc(F)c1Cl [crizotinib]
# Summary of the method: as §1
# [9] = compound: Cc1cc(Nc2cc(CN3CCOCC3)c3nc(C)c(Cc4ccc(Cl)cc4F)n3n2)n[nH]1 [gandotinib]
# Summary of the method: as §1
# [10] = compound: Cc1ccc(-n2nc(C(C)(C)C)cc2NC(=O)Nc2ccc(OCCN3CCOCC3)c3ccccc23)cc1 [doramapimod]
# Summary of the method: as §1
# UniProt Q8TEH3, sequence (Q8TEH3 whole entry, looked up): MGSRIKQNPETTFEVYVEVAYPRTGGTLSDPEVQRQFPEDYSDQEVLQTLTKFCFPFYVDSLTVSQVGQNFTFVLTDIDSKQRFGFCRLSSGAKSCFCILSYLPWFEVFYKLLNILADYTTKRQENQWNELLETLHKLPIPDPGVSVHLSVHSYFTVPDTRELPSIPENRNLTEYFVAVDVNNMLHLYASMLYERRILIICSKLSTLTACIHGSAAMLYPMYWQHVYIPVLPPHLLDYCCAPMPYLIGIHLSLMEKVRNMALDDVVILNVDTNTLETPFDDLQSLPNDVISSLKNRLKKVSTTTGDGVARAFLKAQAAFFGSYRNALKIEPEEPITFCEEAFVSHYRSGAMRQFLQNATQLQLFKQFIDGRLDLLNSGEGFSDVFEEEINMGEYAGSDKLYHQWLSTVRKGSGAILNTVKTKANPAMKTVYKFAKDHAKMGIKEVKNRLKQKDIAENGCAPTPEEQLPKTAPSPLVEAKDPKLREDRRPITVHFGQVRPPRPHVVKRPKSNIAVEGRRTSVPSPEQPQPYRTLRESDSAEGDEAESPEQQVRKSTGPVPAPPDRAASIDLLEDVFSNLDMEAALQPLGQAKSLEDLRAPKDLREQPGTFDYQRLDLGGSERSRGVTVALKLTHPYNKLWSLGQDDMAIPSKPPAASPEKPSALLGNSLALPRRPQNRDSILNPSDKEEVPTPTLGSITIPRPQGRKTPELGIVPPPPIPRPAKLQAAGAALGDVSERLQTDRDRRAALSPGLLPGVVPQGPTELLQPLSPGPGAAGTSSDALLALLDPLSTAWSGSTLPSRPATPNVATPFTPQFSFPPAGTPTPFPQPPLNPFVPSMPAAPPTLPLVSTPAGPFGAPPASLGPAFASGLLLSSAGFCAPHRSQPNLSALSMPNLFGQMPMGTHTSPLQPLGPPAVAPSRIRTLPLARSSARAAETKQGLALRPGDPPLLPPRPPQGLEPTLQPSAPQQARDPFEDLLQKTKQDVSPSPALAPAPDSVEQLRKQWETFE
# UniProt O00418, sequence (O00418 whole entry, looked up): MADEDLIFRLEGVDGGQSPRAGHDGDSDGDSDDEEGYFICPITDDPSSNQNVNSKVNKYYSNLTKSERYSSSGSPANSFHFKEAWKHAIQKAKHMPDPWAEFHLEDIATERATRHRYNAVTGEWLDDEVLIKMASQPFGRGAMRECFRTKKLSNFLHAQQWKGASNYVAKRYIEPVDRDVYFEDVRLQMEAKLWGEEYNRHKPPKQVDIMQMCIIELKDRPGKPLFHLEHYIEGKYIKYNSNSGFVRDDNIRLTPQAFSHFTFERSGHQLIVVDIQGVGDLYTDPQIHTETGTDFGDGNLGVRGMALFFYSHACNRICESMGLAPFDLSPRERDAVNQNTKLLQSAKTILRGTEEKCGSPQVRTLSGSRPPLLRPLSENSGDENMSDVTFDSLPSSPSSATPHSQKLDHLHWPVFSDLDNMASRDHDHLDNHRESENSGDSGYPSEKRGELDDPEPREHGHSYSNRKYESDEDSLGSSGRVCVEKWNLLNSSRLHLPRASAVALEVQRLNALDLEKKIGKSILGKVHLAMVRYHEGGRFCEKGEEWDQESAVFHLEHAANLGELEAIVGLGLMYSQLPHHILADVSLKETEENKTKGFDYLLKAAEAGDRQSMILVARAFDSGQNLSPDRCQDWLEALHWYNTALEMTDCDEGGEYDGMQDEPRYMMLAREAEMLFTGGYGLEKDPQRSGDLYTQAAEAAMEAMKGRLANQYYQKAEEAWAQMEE
# UniProt P18146, sequence (P18146 whole entry, looked up): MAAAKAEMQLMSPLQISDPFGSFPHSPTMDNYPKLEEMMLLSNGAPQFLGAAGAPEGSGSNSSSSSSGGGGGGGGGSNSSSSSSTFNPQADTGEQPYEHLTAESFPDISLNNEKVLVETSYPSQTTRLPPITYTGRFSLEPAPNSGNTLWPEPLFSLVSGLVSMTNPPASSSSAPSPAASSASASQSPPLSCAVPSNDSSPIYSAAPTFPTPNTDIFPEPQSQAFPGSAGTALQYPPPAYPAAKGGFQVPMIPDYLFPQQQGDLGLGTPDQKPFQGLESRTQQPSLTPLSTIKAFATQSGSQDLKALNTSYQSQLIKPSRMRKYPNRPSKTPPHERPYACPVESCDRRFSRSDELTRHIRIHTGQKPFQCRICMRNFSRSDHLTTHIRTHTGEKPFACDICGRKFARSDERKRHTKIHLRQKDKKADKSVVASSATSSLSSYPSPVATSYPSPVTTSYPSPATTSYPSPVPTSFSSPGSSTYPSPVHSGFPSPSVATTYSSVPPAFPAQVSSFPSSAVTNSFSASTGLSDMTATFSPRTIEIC
# UniProt Q8N8J7, sequence (Q8N8J7 whole entry, looked up): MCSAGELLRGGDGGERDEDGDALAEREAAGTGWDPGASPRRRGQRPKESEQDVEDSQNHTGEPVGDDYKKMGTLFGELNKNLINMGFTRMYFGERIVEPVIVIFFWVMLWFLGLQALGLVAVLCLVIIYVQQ
# UniProt P0CG12, sequence (P0CG12 whole entry, looked up): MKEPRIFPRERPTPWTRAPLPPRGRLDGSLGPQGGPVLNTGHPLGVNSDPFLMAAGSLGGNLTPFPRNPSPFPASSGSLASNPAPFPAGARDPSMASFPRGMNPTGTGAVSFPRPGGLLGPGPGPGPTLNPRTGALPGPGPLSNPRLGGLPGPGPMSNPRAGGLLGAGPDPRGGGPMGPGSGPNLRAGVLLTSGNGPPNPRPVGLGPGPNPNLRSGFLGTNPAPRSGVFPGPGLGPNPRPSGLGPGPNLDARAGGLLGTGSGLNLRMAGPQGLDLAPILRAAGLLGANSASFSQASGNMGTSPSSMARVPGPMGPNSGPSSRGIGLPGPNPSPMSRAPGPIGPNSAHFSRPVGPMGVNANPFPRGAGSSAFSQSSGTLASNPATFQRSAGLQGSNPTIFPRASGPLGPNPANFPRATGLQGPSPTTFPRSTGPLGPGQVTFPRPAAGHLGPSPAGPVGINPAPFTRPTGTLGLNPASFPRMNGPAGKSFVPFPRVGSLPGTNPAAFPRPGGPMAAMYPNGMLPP
# UniProt Q8WV16, sequence (Q8WV16 whole entry, looked up): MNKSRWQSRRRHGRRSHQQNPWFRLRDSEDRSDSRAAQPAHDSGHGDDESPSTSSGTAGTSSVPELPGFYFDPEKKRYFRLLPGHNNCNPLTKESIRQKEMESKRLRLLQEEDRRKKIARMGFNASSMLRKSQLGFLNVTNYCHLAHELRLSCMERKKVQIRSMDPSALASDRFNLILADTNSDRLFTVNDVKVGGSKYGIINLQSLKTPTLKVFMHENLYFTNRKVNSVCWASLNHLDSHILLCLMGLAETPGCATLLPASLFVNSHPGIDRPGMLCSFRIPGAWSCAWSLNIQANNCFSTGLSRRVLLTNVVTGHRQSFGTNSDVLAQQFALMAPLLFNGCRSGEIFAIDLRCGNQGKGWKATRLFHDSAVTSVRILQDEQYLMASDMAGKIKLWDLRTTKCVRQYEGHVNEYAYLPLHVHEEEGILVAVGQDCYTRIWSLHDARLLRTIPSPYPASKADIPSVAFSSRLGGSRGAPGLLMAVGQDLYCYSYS
# UniProt Q8N612, sequence (Q8N612 whole entry, looked up): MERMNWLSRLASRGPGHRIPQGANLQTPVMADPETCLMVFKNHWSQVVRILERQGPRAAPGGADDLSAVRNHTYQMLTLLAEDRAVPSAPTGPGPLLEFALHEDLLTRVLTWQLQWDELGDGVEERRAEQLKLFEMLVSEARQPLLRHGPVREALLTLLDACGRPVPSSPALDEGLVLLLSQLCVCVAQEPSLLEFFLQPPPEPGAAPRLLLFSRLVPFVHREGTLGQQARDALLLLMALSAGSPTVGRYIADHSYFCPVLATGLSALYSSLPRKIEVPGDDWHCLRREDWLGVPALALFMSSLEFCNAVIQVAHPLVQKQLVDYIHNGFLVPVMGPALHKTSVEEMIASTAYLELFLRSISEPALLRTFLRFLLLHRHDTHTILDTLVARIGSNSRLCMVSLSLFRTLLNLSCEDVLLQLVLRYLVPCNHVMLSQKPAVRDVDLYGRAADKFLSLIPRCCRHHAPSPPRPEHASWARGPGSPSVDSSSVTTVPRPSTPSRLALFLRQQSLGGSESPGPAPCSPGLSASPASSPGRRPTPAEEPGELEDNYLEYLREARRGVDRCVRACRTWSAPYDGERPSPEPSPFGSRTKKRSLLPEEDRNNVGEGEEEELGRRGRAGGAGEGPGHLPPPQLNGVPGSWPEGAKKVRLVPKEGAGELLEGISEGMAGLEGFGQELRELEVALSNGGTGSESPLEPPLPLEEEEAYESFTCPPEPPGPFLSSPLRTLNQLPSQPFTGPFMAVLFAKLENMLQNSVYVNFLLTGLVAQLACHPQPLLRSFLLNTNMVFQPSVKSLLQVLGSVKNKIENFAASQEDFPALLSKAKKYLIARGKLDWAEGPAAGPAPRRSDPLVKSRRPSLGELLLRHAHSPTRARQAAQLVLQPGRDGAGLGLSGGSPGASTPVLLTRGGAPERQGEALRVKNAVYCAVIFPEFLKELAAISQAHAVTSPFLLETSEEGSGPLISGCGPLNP
# UniProt P50548, sequence (P50548 whole entry, looked up): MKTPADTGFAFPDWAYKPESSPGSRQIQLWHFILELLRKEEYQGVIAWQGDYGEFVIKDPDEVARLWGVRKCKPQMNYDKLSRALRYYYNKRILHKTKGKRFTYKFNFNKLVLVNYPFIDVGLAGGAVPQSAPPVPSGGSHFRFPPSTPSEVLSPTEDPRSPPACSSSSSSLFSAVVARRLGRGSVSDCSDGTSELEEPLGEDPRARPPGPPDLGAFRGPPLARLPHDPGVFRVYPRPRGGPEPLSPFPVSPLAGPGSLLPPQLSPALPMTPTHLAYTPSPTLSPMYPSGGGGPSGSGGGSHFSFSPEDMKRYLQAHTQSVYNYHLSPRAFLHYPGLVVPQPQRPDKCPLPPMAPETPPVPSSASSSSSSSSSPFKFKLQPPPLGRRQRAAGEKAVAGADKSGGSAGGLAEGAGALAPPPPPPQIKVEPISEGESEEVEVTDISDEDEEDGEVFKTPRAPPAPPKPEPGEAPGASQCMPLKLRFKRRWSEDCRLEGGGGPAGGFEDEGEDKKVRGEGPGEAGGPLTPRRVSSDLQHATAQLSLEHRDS
Target,log2 fold change [1],log2 fold change [2],log2 fold change [3],log2 fold change [4],log2 fold change [5],log2 fold change [6],log2 fold change [7],log2 fold change [8],log2 fold change [9],log2 fold change [10]
DENND10 (UniProt Q8TCE6),0.046,0.298 (active),-0.015,0.044,-0.063,0.03,-0.021,–,–,–
EEF1D isoform 3 (UniProt P29692),–,–,–,–,0.212,–,–,–,–,–
CYB561A3 isoform 2 (UniProt Q8NBI2),0,–,-0.073,0.021,-0.126,-0.014,-0.139,-0.05,-0.103,0.021
EEF2K (UniProt O00418),–,-0.044,0.4,–,–,–,-0.208,–,0.13,–
F2RL3 (UniProt Q96RI0),–,–,-0.159,0.081,-0.163,-0.059,0.004,–,–,–
ERF (UniProt P50548),0.173,-0.05,–,–,-1.2 (active),–,–,–,-0.29,–
EDRF1 (UniProt Q3B7T1),0.024,0.055,-0.008,0.129,–,0.134,-0.24,–,0.098,–
ENTR1 (UniProt Q96C92),–,–,–,0.003,–,0.048,–,–,–,–
FAM241A (UniProt Q8N8J7),-0.235,–,-0.007,-0.016,-0.027,-0.034,-0.069,0.117,-0.077,-0.018
FAM160A2 isoform 2 (UniProt Q8N612),–,0.042,-0.041,0.179,-0.28,0.212,-0.192,-0.004,0.115,-0.003
DERPC (UniProt P0CG12),–,–,–,0.191,–,-0.113,0.07,0.029,0.006,-0.099
EIF2AK3 (UniProt Q9NZJ5),–,0.181,0.109,0.031,-0.359,0.188,–,-0.062,-0.113,0.032
DEGS1 (UniProt O15121),0.064,0.062,-0.047,-0.017,-0.07,-0.078,–,–,0.138,–
FAM117B (UniProt Q6P1L5),–,0.007,-0.021,-0.381,-0.175,0.257,-0.057,0.563,-0.164,0.21
DOP1A (UniProt Q5JWR5),–,0.007,–,–,–,–,–,–,–,–
EHBP1 (UniProt Q8NDI1),–,–,0.158,–,0.043,–,–,–,0.015,–
DCAF4 (UniProt Q8WV16),-0.06,0.032,–,-0.302,–,-0.056,-0.165,–,0.07,–
DOLPP1 (UniProt Q86YN1),–,–,-0.135,–,0.038,–,0.358 (active),-0.082,–,-0.026
ELOVL7 (UniProt A1L3X0),–,0.088,0.037,-0.016,-0.018,0.025,–,–,–,–

Target,log2 fold change [1],log2 fold change [2],log2 fold change [3],log2 fold change [4],log2 fold change [5],log2 fold change [6],log2 fold change [7],log2 fold change [8],log2 fold change [9],log2 fold change [10]
DDB1 isoform 2 (UniProt Q16531),0.009,0.118,–,–,–,–,–,–,-0.228,–
EIF4G1 (UniProt Q04637),–,–,0.184,-0.111,-0.051,0.227,–,–,-0.082,–
EID1 (UniProt Q9Y6B2),-0.14,-0.424,–,–,-0.142,–,–,–,0.275,–
DENND1A isoform 6 (UniProt Q8TEH3),–,–,–,–,-0.093,–,–,-0.231,–,0.374
ELOVL5 isoform 2 (UniProt Q9NYP7),0.038,0.048,-0.004,0.074,-0.01,0.082,-0.311,–,-0.34,–
FAM135A (UniProt Q9P2D6),0.087,0.038,–,–,–,–,–,–,–,–
DNAJB1 (UniProt M0R128),–,–,-0.018,–,-0.082,–,–,–,–,–
CYP24A1 (UniProt Q07973),–,–,–,-0.079,-0.05,-0.13,-0.244,-0.043,0.535,0.283
EPHX2 (UniProt E5RI53),–,0.067,–,–,–,–,–,–,–,–
EPHB4 (UniProt P54760),0.15,–,–,–,–,–,-0.016,–,–,–
EIF4G3 isoform 3 (UniProt O43432),0.053,–,0.074,-0.082,-0.013,0.075,-0.02,-0.106,–,0.013
DNAL1 (UniProt Q4LDG9),–,0.011,0.025,-0.013,–,-0.102,-0.082,-0.035,–,-0.067
DLK1 (UniProt P80370),–,-0.151,-0.133,-0.173,–,-0.058,–,-0.108,–,0.002
CWF19L2 (UniProt Q2TBE0),-0.024,–,0.027,-0.1,-0.016,-0.001,-0.115,-0.034,0.777 (active),-0.021
FADS1 (UniProt F5GYH4),–,–,–,–,-0.262,–,–,-0.079,–,0.106
DAXX (UniProt Q9UER7),0.154,–,0.106,-0.001,-0.167,0.006,-0.062,0.098,0.313,0
EGR1 (UniProt P18146),0.063,0.259,-0.518,–,-0.131,–,0.36,–,-0.536,–
"DDX46, A0A0C4DG89",–,-0.009,–,–,–,–,–,–,–,–
DHRS13 (UniProt Q6UX07),0.107,–,0.058,-0.013,0.104,0.139,-0.034,0.127,0.064,0.123
